This note sets out measurements from PubChem BioAssay (Tox21).

SMILES strings stand for the structures. “And” between values parts separate entries of the source, which are not always exact repeats. Equal entries are not always repeated. Results filed as inconclusive are left out. The source made the active and inactive calls. Unless noted, calls follow the shape of the dose curve; as a rule, active = well fitted curve in the direction sought with a large enough effect in the repeat runs; inconclusive = weak or mixed curves; inactive = no such curve, though single readings can be large; an effect the other way counts as inactive or inconclusive.

In assay [1] the target is Acetylcholinesterase (Homo sapiens) (UniProt P22303). Kind of assay: Acetylcholinesterase (AChE) small molecule antagonists: enzyme-based qHTS assay (AID 1347397; calls by dose curve; also: nearly all actives have a fitted effect of over 55% in size). To be noted: Potency: AChE enzyme activity inhibition; outcome: AChE enzyme activity inhibition. An outline of the steps: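 In this quantitative HTS, compounds from the Tox21 10K collection were preincubated 30 min at ambient temperature with recombinant human AChE dispensed at 50 mU/mL. Hydrolysis of acetylthiocholine was then followed for 10 min by DTNB colour development.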
Background: qHTS replaces the single test concentration by a dilution series.

Assay [2] shares this target. Kind of assay: Acetylcholinesterase (AChE) small molecule antagonists: fluorescence cell-based qHTS assay (AID 1347398; calls by dose curve; also: nearly all actives have a fitted effect of over 50% in size). To be noted: Potency: AChE activity; outcome: AChE activity. An outline of the steps: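 Cells (SH-SY5Y) attached overnight, were dosed with compound or DMSO vehicle for 30 min at 37 C, and then incubated 40 min at room temperature with acetylthiocholine and Thiolite Green; green fluorescence indexed AChE activity.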

Assay [3] has the same target. Kind of assay: Acetylcholinesterase (AChE) small molecule antagonists: enzyme-based qHTS assay with human liver microsomes (AID 1347399; calls by dose curve; also: nearly all actives have a fitted effect of over 60% in size). To be noted: Potency: qHTS inhibition; outcome: qHTS inhibition. An outline of the steps:
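Recombinant human AChE (50 mU/mL in the enzyme mix) and human liver microsomes (0.25 mg/mL final) were preincubated with compound and NADPH (0.25 mg/mL final) for 30 min at 37 C. Acetylthiocholine/DTNB was then added; thiocholine was read colorimetrically after 10 min at room temperature.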

The target in assay [4] is Cytochrome P450 2C19 (Homo sapiens) (UniProt P33261). Kind of assay: Cytochrome P450 Family 2 Subfamily C Member 19 (CYP2C19) small molecule antagonists: luciferase reporter qHTS assay (AID 1671197). Also: nearly all actives have a fitted effect of over 65% in size. Also: potency is read from the fitted curve at half-maximal effect. An outline of the steps:
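Relative luminescence units recorded 20 min after the detection reagent stopped a 1 h, 37C CYP2C19 reaction on proluciferin substrate, which was started by NADPH regeneration following 10 min room-temperature compound preincubation; ketoconazole positive control.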

The target in assay [5] is Cytochrome P450 2C9 (Homo sapiens) (UniProt P11712). Kind of assay: Cytochrome P450 Family 2 Subfamily C Member 9 (CYP2C9) small molecule antagonists: luciferase reporter qHTS assay (AID 1671198). Also: nearly all actives have a fitted effect of over 50% in size. Also: potency is read from the fitted curve at half-maximal effect. An outline of the steps: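 P450-Glo proluciferin substrate with CYP2C9 enzyme; 10 min RT preincubation, then NADPH regeneration 1 h at 37C; luciferin detection reagent 20 min RT, luminescence in relative luminescence units.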
On the technique in general: In a reporter assay the amount or activity of a reporter protein is the signal.

The target in assay [6] is Cytochrome P450 1A2 (Homo sapiens) (UniProt P05177). Kind of assay: Cytochrome P450 Family 1 Subfamily A Member 2 (CYP1A2) small molecule antagonists: luciferase reporter qHTS assay (AID 1671199). Also: nearly all actives have a fitted effect of over 50% in size. Also: potency is read from the fitted curve at half-maximal effect. An outline of the steps: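 Luminescence from luciferin formed by CYP1A2 from a proluciferin substrate, read 20 min after detection reagent. Compound was pre-incubated 10 min with enzyme-substrate, and reaction started with NADPH regeneration solution for 1 h at room temperature; furafylline control.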

Assay [7] addresses Voltage-gated inwardly rectifying potassium channel KCNH2 (Homo sapiens) (UniProt Q12809). Kind of assay: Human Ether-a-go-go-Related Gene (hERG) channel small molecule antagonists: fluorescence cell-based qHTS assay (AID 1671200). Also: nearly all actives have a fitted effect of over 50% in size. Also: potency is read from the fitted curve at half-maximal effect. An outline of the steps:
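Thallium served as the potassium surrogate; its influx into dye-loaded U2OS cells carrying the channel was measured by fluorescence over 2 min.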

Assay [8] addresses Cytochrome P450 2D6 (Homo sapiens) (UniProt P10635). Kind of assay: Cytochrome P450 Family 2 Subfamily D Member 6 (CYP2D6) small molecule antagonists: luciferase reporter qHTS assay (AID 1671196). Also: nearly all actives have a fitted effect of over 50% in size. Also: potency is read from the fitted curve at half-maximal effect. An outline of the steps: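 CYP2D6 activity was followed as luminescence from its luciferin product after a 1 h NADPH-driven reaction at room temperature. Enzyme-substrate mix and compound were pre-incubated for 10 min, and the signal was read 20 min after adding detection reagent.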

In assay [9] the target is Cytochrome P450 3A4 (Homo sapiens) (UniProt P08684). Kind of assay: Cytochrome P450 Family 3 Subfamily A Member 4 (CYP3A4) small molecule antagonists: luciferase reporter qHTS assay (AID 1671201). Also: nearly all actives have a fitted effect of over 50% in size. Also: potency is read from the fitted curve at half-maximal effect. An outline of the steps:
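Relative luminescence units after 20 min with luciferin detection reagent served as read-out. Beforehand, CYP3A4 turned over a proluciferin substrate for 1 h at room temperature with NADPH regeneration, following 10 min compound preincubation.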

Sequence of Cytochrome P450 3A4 (Homo sapiens) (P08684 whole entry, looked up): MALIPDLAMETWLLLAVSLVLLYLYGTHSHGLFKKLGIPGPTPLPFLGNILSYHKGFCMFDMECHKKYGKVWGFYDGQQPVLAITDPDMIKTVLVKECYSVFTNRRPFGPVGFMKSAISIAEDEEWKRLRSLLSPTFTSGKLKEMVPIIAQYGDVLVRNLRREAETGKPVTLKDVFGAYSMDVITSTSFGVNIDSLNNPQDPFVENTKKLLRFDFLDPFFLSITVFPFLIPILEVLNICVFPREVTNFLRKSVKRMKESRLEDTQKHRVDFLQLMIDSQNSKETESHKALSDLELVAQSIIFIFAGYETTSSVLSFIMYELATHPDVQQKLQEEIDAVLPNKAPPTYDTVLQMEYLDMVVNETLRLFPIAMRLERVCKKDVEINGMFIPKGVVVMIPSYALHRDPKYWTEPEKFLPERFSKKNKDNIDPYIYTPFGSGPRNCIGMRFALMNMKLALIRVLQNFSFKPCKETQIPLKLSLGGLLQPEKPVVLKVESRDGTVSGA
Sequence of Cytochrome P450 2D6 (Homo sapiens) (P10635 whole entry, looked up): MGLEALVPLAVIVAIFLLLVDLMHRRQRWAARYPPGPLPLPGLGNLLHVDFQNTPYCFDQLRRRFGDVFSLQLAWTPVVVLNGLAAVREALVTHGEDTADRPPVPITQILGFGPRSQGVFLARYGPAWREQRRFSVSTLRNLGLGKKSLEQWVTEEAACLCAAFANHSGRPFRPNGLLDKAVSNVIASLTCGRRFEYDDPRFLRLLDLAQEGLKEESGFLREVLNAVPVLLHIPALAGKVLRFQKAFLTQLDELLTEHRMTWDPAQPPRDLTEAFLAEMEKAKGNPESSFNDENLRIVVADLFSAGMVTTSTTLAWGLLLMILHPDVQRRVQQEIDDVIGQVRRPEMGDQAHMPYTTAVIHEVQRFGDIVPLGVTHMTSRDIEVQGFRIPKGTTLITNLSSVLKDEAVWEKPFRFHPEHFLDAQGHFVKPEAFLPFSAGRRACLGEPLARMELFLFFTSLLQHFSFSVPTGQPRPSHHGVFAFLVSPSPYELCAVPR
Sequence of Cytochrome P450 2C19 (Homo sapiens) (P33261 whole entry, looked up): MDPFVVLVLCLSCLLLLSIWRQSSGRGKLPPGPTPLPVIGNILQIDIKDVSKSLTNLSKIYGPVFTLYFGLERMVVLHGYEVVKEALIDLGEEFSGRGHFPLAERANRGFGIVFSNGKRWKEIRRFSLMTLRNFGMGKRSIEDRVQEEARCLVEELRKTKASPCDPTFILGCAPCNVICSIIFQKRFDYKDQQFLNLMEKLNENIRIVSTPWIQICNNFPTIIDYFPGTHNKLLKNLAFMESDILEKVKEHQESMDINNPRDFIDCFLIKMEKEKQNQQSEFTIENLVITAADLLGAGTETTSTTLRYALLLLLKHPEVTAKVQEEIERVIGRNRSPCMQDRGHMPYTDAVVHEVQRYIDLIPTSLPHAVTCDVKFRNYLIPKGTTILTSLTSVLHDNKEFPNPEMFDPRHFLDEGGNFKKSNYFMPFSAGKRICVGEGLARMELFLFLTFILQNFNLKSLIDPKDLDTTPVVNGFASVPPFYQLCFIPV
Sequence of Acetylcholinesterase (Homo sapiens) (P22303 whole entry, looked up): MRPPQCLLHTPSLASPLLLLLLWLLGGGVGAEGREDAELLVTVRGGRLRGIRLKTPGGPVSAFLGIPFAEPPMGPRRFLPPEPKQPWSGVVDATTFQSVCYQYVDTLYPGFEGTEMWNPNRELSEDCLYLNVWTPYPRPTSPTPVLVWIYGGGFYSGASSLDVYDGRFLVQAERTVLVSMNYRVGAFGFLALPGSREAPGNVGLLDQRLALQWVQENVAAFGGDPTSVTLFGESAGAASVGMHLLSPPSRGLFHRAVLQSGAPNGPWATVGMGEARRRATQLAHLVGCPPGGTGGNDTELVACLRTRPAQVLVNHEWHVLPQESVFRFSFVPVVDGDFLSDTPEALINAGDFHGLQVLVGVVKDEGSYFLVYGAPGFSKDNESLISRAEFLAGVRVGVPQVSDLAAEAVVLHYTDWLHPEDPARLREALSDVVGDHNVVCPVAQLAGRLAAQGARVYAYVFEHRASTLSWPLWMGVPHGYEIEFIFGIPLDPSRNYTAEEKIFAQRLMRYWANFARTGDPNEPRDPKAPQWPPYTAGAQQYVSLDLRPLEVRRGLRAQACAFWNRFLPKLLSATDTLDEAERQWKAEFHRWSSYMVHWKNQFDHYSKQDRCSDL
Sequence of Cytochrome P450 1A2 (Homo sapiens) (P05177 whole entry, looked up): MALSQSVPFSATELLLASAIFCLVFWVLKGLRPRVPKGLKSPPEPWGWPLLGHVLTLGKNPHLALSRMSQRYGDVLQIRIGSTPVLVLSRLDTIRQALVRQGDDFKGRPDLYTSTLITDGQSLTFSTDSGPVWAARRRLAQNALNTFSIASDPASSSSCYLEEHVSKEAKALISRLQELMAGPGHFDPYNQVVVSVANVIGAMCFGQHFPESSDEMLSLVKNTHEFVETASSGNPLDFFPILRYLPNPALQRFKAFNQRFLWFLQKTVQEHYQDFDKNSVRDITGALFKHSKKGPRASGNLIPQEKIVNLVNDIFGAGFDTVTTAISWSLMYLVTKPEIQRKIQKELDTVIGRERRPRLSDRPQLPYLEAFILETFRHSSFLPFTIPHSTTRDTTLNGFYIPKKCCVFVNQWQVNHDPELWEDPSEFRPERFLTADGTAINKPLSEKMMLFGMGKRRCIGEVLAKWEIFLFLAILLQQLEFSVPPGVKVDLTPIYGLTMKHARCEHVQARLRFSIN
Sequence of Cytochrome P450 2C9 (Homo sapiens) (P11712 whole entry, looked up): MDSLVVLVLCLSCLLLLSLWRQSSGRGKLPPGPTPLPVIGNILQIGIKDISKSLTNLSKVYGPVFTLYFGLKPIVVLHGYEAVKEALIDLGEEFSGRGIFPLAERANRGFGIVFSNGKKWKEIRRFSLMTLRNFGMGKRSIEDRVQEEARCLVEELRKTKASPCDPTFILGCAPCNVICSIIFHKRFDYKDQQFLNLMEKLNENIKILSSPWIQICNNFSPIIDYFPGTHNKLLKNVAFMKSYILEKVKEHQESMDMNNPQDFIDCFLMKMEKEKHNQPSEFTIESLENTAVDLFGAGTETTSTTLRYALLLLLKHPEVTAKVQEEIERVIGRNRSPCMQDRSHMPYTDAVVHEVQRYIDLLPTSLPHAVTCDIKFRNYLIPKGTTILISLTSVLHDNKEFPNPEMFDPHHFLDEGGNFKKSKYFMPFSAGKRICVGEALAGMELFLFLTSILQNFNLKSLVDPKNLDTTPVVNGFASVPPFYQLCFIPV
Sequence of Voltage-gated inwardly rectifying potassium channel KCNH2 (Homo sapiens) (Q12809 whole entry, looked up): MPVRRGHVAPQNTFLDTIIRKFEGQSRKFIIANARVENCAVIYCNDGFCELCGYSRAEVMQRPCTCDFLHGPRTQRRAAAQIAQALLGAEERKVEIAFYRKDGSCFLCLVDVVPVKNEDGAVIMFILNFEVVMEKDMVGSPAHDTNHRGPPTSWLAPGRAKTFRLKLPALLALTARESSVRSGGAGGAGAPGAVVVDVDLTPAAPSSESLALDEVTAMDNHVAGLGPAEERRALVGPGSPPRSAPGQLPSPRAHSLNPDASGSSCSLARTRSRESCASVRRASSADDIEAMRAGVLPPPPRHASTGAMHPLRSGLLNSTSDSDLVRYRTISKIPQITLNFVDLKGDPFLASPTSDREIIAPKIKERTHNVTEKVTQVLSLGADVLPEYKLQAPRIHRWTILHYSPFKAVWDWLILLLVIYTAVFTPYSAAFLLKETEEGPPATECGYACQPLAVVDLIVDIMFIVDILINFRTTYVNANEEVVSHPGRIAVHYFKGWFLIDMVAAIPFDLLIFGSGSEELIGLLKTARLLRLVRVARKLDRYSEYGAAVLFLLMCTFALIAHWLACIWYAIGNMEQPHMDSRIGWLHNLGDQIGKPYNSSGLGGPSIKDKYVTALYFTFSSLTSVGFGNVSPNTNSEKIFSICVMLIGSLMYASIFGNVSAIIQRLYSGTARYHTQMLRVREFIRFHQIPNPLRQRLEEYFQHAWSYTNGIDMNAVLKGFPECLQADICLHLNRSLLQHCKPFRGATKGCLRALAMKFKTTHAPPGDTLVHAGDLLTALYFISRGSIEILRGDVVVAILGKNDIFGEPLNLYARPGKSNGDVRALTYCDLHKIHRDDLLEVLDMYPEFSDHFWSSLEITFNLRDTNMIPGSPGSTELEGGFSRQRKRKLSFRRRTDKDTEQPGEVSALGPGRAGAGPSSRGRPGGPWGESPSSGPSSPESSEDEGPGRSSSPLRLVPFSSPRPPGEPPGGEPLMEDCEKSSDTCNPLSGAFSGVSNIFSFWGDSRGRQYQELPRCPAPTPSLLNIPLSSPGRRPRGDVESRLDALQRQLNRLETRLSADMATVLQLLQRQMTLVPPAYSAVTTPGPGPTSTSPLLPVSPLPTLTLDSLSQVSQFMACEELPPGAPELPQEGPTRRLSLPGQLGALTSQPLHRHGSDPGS

Take `Nc1ccccc1C(=O)OCCc1ccccc1`: the Potency result in [1], in assay [2], in assay [3] and in assay [7] was “inactive” throughout. In addition, the Potency is 5.66 µM (active) and 8.94 µM (active) in assay [4]; 31.8 µM (active) and 35.6 µM (active) in assay [5]; 7.13 µM (active) and 7.1 µM (active) in assay [6].

`O=C1c2ccccc2C(=O)N1SC(Cl)(Cl)Cl`: the Potency entry in [1], in assay [2], in [8] and in assay [9] was “inactive” in each case. Besides, the Potency was 78.5 µM (active) and 20 µM (active) in assay [4]; 24.8 µM (active) and 11.2 µM (active) in assay [5]; 24.8 µM (active) and 22.4 µM (active) in assay [6]; 24.2 µM (active) and 38.9 µM (active) in [7].

Take `COC1CC(=C(c2cccs2)c2cccs2)C[N+](C)(C)C1` (stereo not drawn): the Potency entry in [1], in assay [2], in assay [4], in assay [5], in assay [6] and in [9] was “inactive” each time. Also, the Potency in assay [8] was 0.309 µM (active).

As to `CCCC1CCCCN1` (stereo not drawn), the Potency result in [1], in assay [2], in [3], in assay [4], in [5] and in [6] was “inactive” throughout. For the same compound, the Potency entry in assay [7] and in assay [9] was “inactive” throughout.

Turning to `C[C@H]1O[C@H](OC2[C@@H](O)[C@@H](O)C(O)[C@H](O)[C@H]2O)[C@@H](N)C[C@@H]1N=C(N)C(=O)O` (stereo partly drawn), the Potency entry in assay [1], in assay [2], in assay [8], in assay [4], in [5] and in assay [7] was “inactive” in each case. Also, the Potency result in assay [9] is “inactive”.

Take `CC(O)CN1CCN(CC(=O)[O-])CCN(CC(=O)[O-])CCN(CC(=O)[O-])CC1.[Gd+3]` (stereo not drawn): the Potency result in [1], in [2], in assay [3], in assay [8], in assay [6] and in [7] was “inactive” throughout. In [9], the Potency result is “inactive”.

Turning to `C=CCOC(=O)C(C)(C)OC(=O)c1cc(-n2c(=O)cc(C(F)(F)F)n(C)c2=O)ccc1Cl`, the Potency result in assay [1], in [2] and in assay [7] was “inactive” throughout. Moreover, the Potency in assay [8] is 27.7 µM (active); in [4], 49.3 µM (active); in assay [5] it was 15.6 µM (active); in assay [9], 0.553 µM (active).

For `O=C(N/N=C/c1ccc([N+](=O)[O-])o1)c1cc([N+](=O)[O-])cc([N+](=O)[O-])c1O`, the Potency entry in assay [1], in [2], in assay [8], in [4], in [6] and in assay [7] was “inactive” throughout. Also, the Potency entry in assay [9] was “inactive”. Moreover, in [5], the Potency was 30.9 µM (active).

Consider `CC(Cl)C(=O)O` (stereo not drawn), for which the Potency result in [1], in assay [2], in [3], in [4], in assay [5] and in assay [6] was “inactive” each time. In addition, the Potency entry in assay [7] and in assay [9] was “inactive” throughout.

Take `O=C(Cl)OCCOCCOC(=O)Cl`: the Potency result in assay [1], in assay [2], in assay [3], in assay [7] and in [9] was “inactive” each time. For the same compound, in [8], the Potency is 79.6 µM (active).

Take `COc1ccc(C(=O)c2c(C)n(CCN3CCOCC3)c3ccccc23)cc1`: the Potency entry in assay [1], in [2] and in assay [7] was “inactive” throughout. Further, the Potency is 15.5 µM (active) in [8], 34.7 µM (active) in [4] and 12.3 µM (active) in [5].

Consider `CCOC(=O)c1cncn1C(C)c1ccccc1` (stereo not drawn), for which the Potency result in assay [1], in assay [2], in assay [3], in [8] and in assay [7] was “inactive” in each case. Moreover, the Potency in [5] is 12.3 µM (active).

With `CC(C)(C)NCC(O)c1cc(Cl)c(N)c(C(F)(F)F)c1` (stereo not drawn), the Potency entry in [1], in [2], in [4], in [5], in assay [6] and in assay [7] was “inactive” throughout. Besides, in assay [9], the Potency entry was “inactive”. Further, the Potency in assay [8] is 15.5 µM (active).

Consider `CCC(C)(C)c1ccc(O)c(C(C)(C)CC)c1`, for which the Potency entry in assay [1], in assay [2] and in [7] was “inactive” throughout. The Potency was 35.2 µM (active) and 31.7 µM (active) in assay [8]; 4.97 µM (active) and 1.78 µM (active) in assay [4]; 4.43 µM (active) and 5.64 µM (active) in [5]; 19.8 µM (active) and 31.7 µM (active) in assay [6]; 19.8 µM (active) and 25.2 µM (active) in assay [9].

As for `N#CC1(N=NC2(C#N)CCCCC2)CCCCC1`, the Potency result in [1], in [2], in assay [3] and in assay [6] was “inactive” each time. For the same compound, the Potency was 5.03 µM (active) in assay [4], 11.2 µM (active) in assay [5], 38.9 µM (active) in assay [7] and 11.2 µM (active) in [9].

Turning to `C[N+](C)(C)CCOC(=O)C(O)(c1ccccc1)c1ccccc1`, the Potency entry in assay [1], in [2], in assay [4], in [5], in assay [6] and in assay [7] was “inactive” in each case. Further, the Potency result in [9] is “inactive”. Also, the Potency in assay [8] is 15.5 µM (active).

Turning to `Clc1ccc2ccccc2c1`, the Potency result in assay [1], in assay [2], in assay [3], in assay [4], in assay [5] and in assay [7] was “inactive” each time. The Potency result in assay [9] is “inactive”.

Turning to `CCCN(CCC)C(=O)Cc1c(-c2ccc(Cl)cc2)nc2ccc(Cl)cn12`, the Potency result in assay [1], in assay [2] and in assay [3] was “inactive” in each case. The figures for the Potency in assay [5] and in assay [6] were 9.77 µM (active) and 16.2 µM (active), respectively.

`O=C(O)C(Cl)(Cl)Br`: the Potency result in assay [1], in assay [2], in assay [3], in assay [4], in assay [5] and in [6] was “inactive” in each case. The Potency entry in [7] and in [9] was “inactive” throughout.

Turning to `O=C1CC[C@@]2(O)[C@H]3Cc4ccc(O)c5c4[C@@]2(CCN3CC2CC2)[C@H]1O5`, the Potency result in assay [1], in assay [2], in assay [3], in [4], in assay [5] and in assay [6] was “inactive” in each case. The Potency entry in assay [7] and in [9] was “inactive” each time.

Consider `Nc1ccc2c(c1)Cc1ccccc1-2`, for which the Potency entry in assay [1], in assay [2] and in [7] was “inactive” throughout. The Potency was 62.9 µM (active) in assay [8]; 8.88 µM (active) in assay [4]; 15.8 µM (active) in [5]; 1.25 µM (active) in assay [6]; 14.1 µM (active) in assay [9].
